“And” between values parts separate entries of the source, which are not always exact repeats. Equal entries are not always repeated. The whole screen tested about 6,400 compounds, of which about 610 (9.5%) were called active. Rule as the data show it: active = activity change below about -70%; inconclusive = no clear call, values can overlap the other calls; inactive = above that. Only a selection was taken, and actives are over-represented in it overall. Some compounds were tested as several samples or in several runs, with calls that do not always agree. Where a SMILES comes first, the peptide text is derived from it.
Experiment: Toxoplasma gondii ME49Luc growth in HeLa cells, luciferase, no IFN-y, primary screen (AID 1259421)
Details: T. gondii ME49Luc in HeLa, 72 h, stronger effect = lower value, concentration not given here

SMILES	activity change, negative = inhibition
CC(C)C(=O)Nc1ccc([N+](=O)[O-])c(C(F)(F)F)c1	12.9% (inactive)
COc1nccc(-c2c(-c3ccc(F)cc3)ncn2C2CCC(O)CC2)n1 (centres undefined)	-77.2% (active)
CC(N)=NCCCC[C@H](N)C(=O)O	11.5% (inactive)
N#C/C(=C/c1ccc(O)c(O)c1)C(=O)OCCc1cccs1	11.8% (inactive)
c1ccc(CNc2ncnc3nc[nH]c23)cc1	9.71% (inactive) and 7.45% (inactive)
CC(=O)c1ccc2c(c1)N(CCCN1CCN(CCO)CC1)c1ccccc1S2	15.8% (inactive)
COC1C=COC2(C)Oc3c(C)c(O)c4c(c3C2=O)C2(C=C(NC(=O)/C(C)=C\C=C/C(C)C(O)C(C)C(O)C(C)C(OC(C)=O)C1C)C4=O)OCC(=O)O2 (centres undefined)	-2.28% (inactive)
O=P(O)(O)OC[C@H]1OC(O)[C@H](O)[C@@H](O)[C@@H]1O (some centres undefined)	7.08% (inactive)
CC(=O)N(O)[C@@H]1c2cc(C#N)ccc2OC(C)(C)[C@H]1O	-86% (active) and 7.72% (inactive)
CCCCC/C=C\C/C=C\CCCCCCCC(=O)NCCCC(=O)O	8.14% (inactive)
CCN1/C(=C/C(C)=O)Sc2ccc(OC)cc21	21% (inactive)
CN1c2ccccc2C(=O)N2CCc3c([nH]c4ccccc34)C21 (centres undefined)	-71.6% (active)
CCC(CC)C(c1ccc(Nc2nc3ccccc3s2)cc1)n1cncn1 (centres undefined)	4.5% (inactive)
O=C(O)C1CC(O)CN1 (centres undefined)	-0.806% (inactive)
Cn1cnc2nc(NCCO)nc(NCc3ccccc3)c21	-3.03% (inactive)
Nc1c(S(=O)(=O)O)cc(Nc2cccc3ccccc23)c2c1C(=O)c1ccccc1C2=O	5.63% (inactive)
C=C1/C(=C\C=C2/CCC[C@]3(C)[C@@H]([C@H](C)CCCC(C)(C)O)CC[C@@H]23)C[C@@H](O)C[C@@H]1O	-69.8% (inactive) and 11.1% (inactive)
C[C@]12C=CC(=O)C=C1CCC1C2[C@@H](O)C[C@@]2(C)C1CC[C@]2(O)C(=O)CO (some centres undefined)	1.25% (inactive) and -8.87% (inactive)
CCCn1c(=O)c2[nH]cnc2n(-c2ccc(Cl)cc2)c1=O	15.7% (inactive) and 11% (inactive)
CCCN(CCC)CC1CCCCN1CCNC(=O)N1c2ccccc2C(=O)Nc2cccnc21 (centres undefined)	3.45% (inactive)
Cc1nc2ccccc2n1Cc1ccc(Cl)cc1	-8.55% (inactive)
Nc1nc2c(c(=O)[nH]1)N(C=O)[C@@H](CNc1ccc(C(=O)N[C@@H](CCC(=O)O)C(=O)O)cc1)CN2	22.2% (inactive)
COC(=O)N[C@H](C(=O)N1CC2(CC2)C[C@H]1c1ncc(-c2ccc3c(c2)C(F)(F)c2cc(-c4ccc5nc([C@@H]6[C@H]7CC[C@H](C7)N6C(=O)[C@@H](NC(=O)OC)C(C)C)[nH]c5c4)ccc2-3)[nH]1)C(C)C	-11.8% (inactive)
COC(=O)c1cc(S(C)(=O)=O)ccc1OC	9.8% (inactive)
Cc1ccc(CC2(O)CCN(CCOc3ccc(O)cc3)CC2)cc1	-6.15% (inactive) and -9.12% (inactive)

SMILES	activity change, negative = inhibition
NCCCC[C@H](NC(=O)[C@@H](Cc1cc(Br)c(O)c(Br)c1)NC(=O)N1CCC(N2Cc3ccccc3NC2=O)CC1)C(=O)N1CCN(c2ccncc2)CC1	15.1% (inactive)
CCCC(=O)Nc1ncnc2c1ncn2C1OC2COP(=O)(O)OC2C1OC(=O)CCC (centres undefined)	6.24% (inactive)
O=C1CCC(c2ccccc2)(C2CCN(Cc3ccc(I)cc3)CC2)C(=O)N1 (centres undefined)	11.1% (inactive)
CC(C)C(N)=O	7.84% (inactive)
COC(=O)C1=C(C)NC(C)=C(C(=O)OCCCN2CCC(c3ccccc3)(c3ccccc3)CC2)[C@H]1c1cccc([N+](=O)[O-])c1	-68.2% (inactive) and -79.8% (active)
CCCCOc1ccc(CC(=O)NO)cc1	-24.4% (inactive) and -36.9% (inactive)
CNC(=O)C1OC(n2cnc3c(NCc4cccc(I)c4)nc(Cl)nc32)C(O)C1O (centres undefined)	-2.06% (inactive)
COc1cc2ncnc(Nc3ccc(F)c(Cl)c3)c2cc1NC(=O)/C=C/CN1CCCCC1	-80.3% (active)
C=C1C(=O)[C@]23[C@H](O)[C@H]1CC[C@@H]2[C@@]12CO[C@]3(O)C[C@@H]1C(C)(C)CC[C@@H]2O	-77.5% (active) and 3.05% (inactive)
CCN(CC)CCNC(=O)c1c(C)[nH]c(/C=C2\C(=O)Nc3ccc(F)cc32)c1C	-75.8% (active)
COC(=O)c1c(C)c2c(c(C)c1O)OC(=O)c1c(C)c(Cl)c(O)c(Cl)c1O2	-3.73% (inactive)
C=C[C@@]1(C)CC(=O)[C@]2(O)[C@@]3(C)[C@@H](O)CCC(C)(C)[C@@H]3[C@H](O)[C@H](OC(=O)CCCN3CCN(C)CC3)[C@@]2(C)O1	-10.4% (inactive)
COc1ccc(CCN(C)CCc2ccc(OC)c(OC)c2)cc1OC	7.34% (inactive) and -3.3% (inactive)
CC(=O)O[C@@H]1CC2C(C)(CC[C@H](O)C2(C)C)C2CC[C@]3(C)C(=CC(=O)O[C@H]3c3ccoc3)C21C (some centres undefined)	-5.23% (inactive)
Cc1[nH]c2ccccc2c1CCNC(=O)c1cccs1	9.58% (inactive)
C[C@H](N)C(=O)N[C@@H](CCC(N)=O)C(=O)O (H-Ala-Gln-OH)	3.92% (inactive)
CNc1cc(OC)c(C(=O)N[C@@H]2CCN(Cc3ccccc3)[C@H]2C)cc1Cl	15.3% (inactive)
Cc1oc(=O)oc1COC(=O)C1=C([C@H]2CCCO2)S[C@@H]2[C@@H]([C@@H](C)O)C(=O)N12	16.9% (inactive)
CCCCCS(=O)(=O)CCCCCCCCCCn1c(-c2ccc(O)cc2)c(C)c2cc(O)ccc21	-63.6% (inactive) and -77.2% (active)
CC12CCC3C(CCC4CC(O)CCC43C)C1CC=C2c1ccccc1 (centres undefined)	6.05% (inactive)
c1cc2c(cc1C1CCCCC1)c1c3n2CCNC3CCC1 (centres undefined)	23.6% (inactive) and 27.3% (inactive)
CC(C)=CCC/C(C)=C/COc1ccc2ccc(=O)oc2c1	17.8% (inactive)
COc1c(O)cccc1O	9.75% (inactive)
CC(=O)N1CCCC1C(=O)O (centres undefined)	6.22% (inactive)
c1ccc(-c2n[nH]c3c2oc2ccccc23)cc1	129% (inactive) and 2.12% (inactive)

SMILES	activity change, negative = inhibition
c1ccc2sc(SN3CCOCC3)nc2c1	17.7% (inactive)
CN(C)N=Nc1ccc(C(=O)O)cc1	17.4% (inactive)
CC[C@H]1CN2CCc3cc(OC)c(OC)cc3C2C[C@@H]1CC1NCCc2cc(OC)c(OC)cc21 (some centres undefined)	-81.1% (active) and -96.6% (active)
OC[C@H]1O[C@@H](n2cnc3c(NC4CCCC4)nc(Cl)nc32)[C@H](O)[C@@H]1O	3.31% (inactive)
O=C(O)[C@H](Cc1ccc(Nc2nccc3ccncc23)cc1)NC1=C(Br)C(=O)C12CCCCC2	-35.7% (inactive)
Cn1c(COc2ccc(CC3SC(=O)NC3=O)cc2)nc2ccccc2c1=O (centres undefined)	-40.6% (inactive)
CO[C@H]1C=CO[C@@]2(C)Oc3c(C)c(O)c4c(O)c(c(/C=N/N5CCN(C)CC5)c(O)c4c3C2=O)NC(=O)/C(C)=C\C=C/C(C)[C@H](O)[C@@H](C)[C@@H](O)[C@@H](C)[C@@H](OC(C)=O)[C@@H]1C (some centres undefined)	-14.4% (inactive) and 12.2% (inactive)
C=CCNC(=O)c1cc([N+](=O)[O-])cc2c(=O)[nH]c(Nc3ccc(Cl)c(Cl)c3)nc12	3.13% (inactive) and -6.94% (inactive)
CC(C)(C)C(=O)OCOC(=O)[C@@H]1N2C(=O)[C@@H](N=CN3CCCCCC3)[C@H]2SC1(C)C	2.97% (inactive)
CSc1ccc2c(c1)N(CCC1CCCCN1C)c1ccccc1S2 (centres undefined)	31.1% (inactive) and -16.1% (inactive)
CO[C@H]1C=CO[C@@]2(C)Oc3c(C)c(O)c4c(O)c(c5c(nc6cc(C)ccn65)c4c3C2=O)NC(=O)/C(C)=C\C=C/[C@H](C)[C@H](O)[C@@H](C)C(O)[C@@H](C)[C@H](OC(C)=O)[C@@H]1C (some centres undefined)	2.45% (inactive)
C[C@]12CCC3c4ccc(O)cc4CCC3C1CC[C@@H]2OC(=O)CCC1CCCC1 (some centres undefined)	-65.2% (inactive) and 3.38% (inactive)
COc1ccc(CCN2CCN(CCCc3ccccc3)CC2)cc1OC	-27.2% (inactive)
COC1CC2CCC(C)C(O)(O2)C(=O)C(=O)N2CCCCC2C(=O)OC(C(C)CC2CCC(O)C(OC)C2)CC(=O)C(C)/C=C(\C)C(O)C(OC)C(=O)C(C)CC(C)/C=C/C=C/C=C/1C (centres undefined)	5.34% (inactive) and -8.87% (inactive)
N[C@H](C(=O)O)[C@H](O)c1ccc(O)c(O)c1	-6.51% (inactive)
O=C(/C=C/c1ccccc1)c1ccc(O)cc1O	65.1% (inactive)
CN(CC(=O)O)C(=N)N	15.6% (inactive)
CC(=O)[C@H]1CCC2C3CC=C4C[C@@H](OC(=O)CCC(=O)O)CC[C@]4(C)C3CC[C@@]21C (some centres undefined)	4.41% (inactive) and 6.51% (inactive)
COc1ccc(F)c(F)c1C(=O)c1cnc(NC2CCN(S(C)(=O)=O)CC2)nc1N	-87.7% (active)
c1cnc(SCc2cccnc2)nc1	15.1% (inactive)
C=CC(=O)Nc1ccc(OC)cc1	7.75% (inactive)
NC(N)=NCC1COC2(CCCCC2)O1 (centres undefined)	-1.54% (inactive)
CC1(C)C(=O)NC2=C1C(=O)C(=O)c1ccccc12	-90% (active)
C[C@@H](Oc1cc(-n2cnc3ccc(CN4CCN(C)CC4)cc32)sc1C(N)=O)c1ccccc1C(F)(F)F	-75.7% (active)

From PubChem BioAssay AID1259421 (Broad Institute, 2018)
